Compounds without any hit were thinned out: in the full panel of roughly 83,000, 20% have a hit.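 Cells were grown in 96-well plates and exposed to the test compound at a single concentration for 48 hours; results are reported as percent growth, with values below 10 considered active.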 Values without a mark were called inactive. Calls of active or inactive are those of the source.

This test concerns HL-60(TB) leukemia. Put plainly: NCI-60 one-dose screen, 48 h (100 = growth as untreated, 0 = no growth, -100 = all killed). The settings on record: 10 µM unless noted. As for the experimental part:
Growth inhibition of the HL-60(TB) human tumor cell line is measured as a screen for anti-cancer activity. Cells are grown in 96 well plates and exposed to the test compound for 48 hours. Compounds are tested at a single concentration, which is 10^-5 M for most compounds. The reported endpoint is percent growth (GI% or GIPRCNT), where numbers from 0 - 100% represent growth inhibition, and numbers from -100% - 0 represent cell death. For example, a value of 40 represents 60% growth inhibition. A value of 0 means no net growth occurred over the course of the experiment. A value of -40 indicates 40% of cells at the beginning of the experiment died by the end of the experiment. A value of -100 means all cells are dead at the end of the experiment.
NCI-60 Human Tumor Cell Lines Screen was performed using the standard one-dose NCI protocol, which is described in more detail at https://dtp.cancer.gov/discovery_development/nci-60/default.htm.
Compounds with GIPRCNT values below 10 were considered active. Activity score was based on GIPRCNT using the following formula: […]
Score is 0 for GIPRCNT values of 100 or above, 50 for GIPRCNT values of 0, and 100 for GIPRCNT values of -100.
Regarding `Nc1ccc2c(c1)Cc1cc(Br)ccc1-2`, the growth was 47.8%.
Then `CC(=O)O[C@H](C[C@H](C(C)C)N(C)C(=O)[C@@H](NC(=O)[C@H]1CCCCN1C)C(C)C)c1nc(C(=O)N[C@@H](Cc2ccccc2)C[C@H](C)C(=O)O)c(C)s1`, with -8.97% (active); and `CC(CC1CCCCC1)NCc1ccccc1` (stereo not given), with 111%.
Then `CN1C(=O)C23CC4(C56CC78SSC(CO)(C(=O)N7C5Nc5ccccc56)N(C)C8=O)c5ccccc5NC4N2C(=O)C1(CO)SS3` (stereo not given), with -63.1% (active).
On to `CCOC(=S)S[C@H]1C[C@@H]2[C@H](CC[C@]3(C)C(=O)CC[C@@H]23)[C@@]2(C)CCC(=O)C=C12`, for which the growth was 101%.
`COc1ccc(C2=N[C@@H](Cc3ccccc3)C(=O)Nc3ccsc32)cc1`: the growth is 8.11% (active).
To `ClCCN(CCCl)Cc1ccc(Nc2ccnc3cc(Cl)ccc23)cc1` belongs -38.6% (active).
To `O=C1C2C(C(=O)[N]1[Hg][c]1cccs1)C1(Cl)C(Cl)=C(Cl)C2(Cl)C1(Cl)Cl` (stereo not given) belongs -12.1% (active); to `COC(=O)[C@@H](C)C[C@H](Cc1ccccc1)NC(=O)c1csc(CC[C@H](C(C)C)N(C)C(=O)[C@@H](NC(=O)[C@H]2CCCCN2C)C(C)C)n1`, -34.4% (active); to `CC(C)CCC1(CCCl)C(=O)NC(=O)NC1=O`, 108%.
To `COc1cc(/C=C/[N+](=O)[O-])cc(OC)c1` belongs -20.3% (active).
With `CC(=O)O[C@H](C[C@H](C(C)C)N(C)C(=O)[C@@H](NC(=O)[C@H]1CCCCN1C)C(C)C)c1nc(C(=O)N[C@@H](Cc2ccccc2)C[C@H](C)C(=O)O)c(C(C)C)s1`, the growth was -41.4% (active).
Then `COC(=O)[C@@H](C)C[C@H](Cc1ccc2ccccc2c1)NC(=O)c1csc([C@@H](C[C@H](C(C)C)N(C)C(=O)[C@@H](NC(=O)[C@H]2CCCCN2C)C(C)C)OC(C)=O)n1`, with 9.43% (active); and `CC12CCC3C(C=CC4=C(N)C(=O)CCC43C)C1CCC2=O` (stereo not given), with 52.5%.
Then `O=C1NC(=O)C(=Cc2ccc(OCCCCC3CCCCC3)c(Cl)c2)C(=O)N1`, with 92.8%; and `COc1ccc(/C=C\c2cc(OC)c(OC)c(OC)c2)c(NS(=O)(=O)c2ccc(F)cc2)c1O`, with 10.1%.
To `CCC1CC(O)c2c(O)c3c(c(O)c2C1O)C(=O)c1cccc(O)c1C3=O` (stereo not given) (tested in a mixture with another compound) belongs -45.5% (active); to `Cn1cc(-c2csc(-c3cn(CCN4CCOCC4)c4ccc(F)cc34)n2)c2cccnc21`, 1.01% (active); to `Fc1ccc2c(c1)c(-c1nc(-c3c[nH]c4ncccc34)cs1)cn2CCCCN1CCCCC1`, -70% (active).
As for `CN1C(=O)C(=Cc2cn(CCCCCCn3c4ccccc4c(=O)c4ccccc43)c3ccccc23)C(=O)N(C)C1=O`, the growth is 79.3%.
Then `COc1ccc2c(c1)c(-c1nc(-c3cn(C)c4ncccc34)cs1)cn2CCN1CCOCC1`, with 31.3%; and `COC(=O)[C@H](Cc1ccccc1)NC(=O)c1csc([C@@H](C[C@H](C(C)C)N(C)C(=O)[C@@H](NC(=O)[C@H]2CCCN2C)C2CC2)OC(C)=O)n1`, with -44.9% (active); and `C[N+]12CN3CN(CN(C3)C1)C2`, with 142%.
To `C[C@@]12CC=C3c4nc(Nc5cccc(O)c5)sc4CC[C@]3(C)[C@H]1CC[C@]1(C)C(=O)CC[C@@H]21` belongs 46%.
Then `Nc1nc([Se])c2ncn(C3OC(CO)C(O)C3O)c2n1` (stereo not given), with 41.7%; and `Cc1cc(N(CCCl)CCCl)ccc1C=Nc1ccc(-c2csc(Cc3ccccc3)n2)cc1`, with 30.7%.
For `Clc1ccc(COC(Cn2ccnc2)c2ccc(Cl)cc2Cl)cc1` (stereo not given), the growth was -40.2% (active).
To `CC(CO)NC1CCCCC1` (stereo not given) belongs 116%; to `O=C(CC1(O)C(=O)Nc2ccccc21)c1ccc(C(=O)NCC2CCC3(CC2)OOC2(CCCCC2)OO3)cc1` (stereo not given), 31.7%.
Then `CN1CCCCC1C(C)(O)c1ccccc1` (stereo not given), with 114%; and `COP(=O)(OC)C(O)c1ccc(Cl)cc1` (stereo not given), with 98.9%.
Then `C/C(Cc1ccc(Cl)cc1)=C(\c1ccc(OCCN2CCOCC2)cc1)c1ccc(OC(=O)Cc2ccccc2)cc1`, with 100%; and `O=C(CCCC1CCCCC1)OCC(Cl)(Cl)Cl`, with 100%; and `COC(=O)[C@@H](C)C[C@H](Cc1ccc(F)cc1)NC(=O)c1csc([C@@H](C[C@H](C(C)C)N(C)C(=O)[C@@H](NC(=O)[C@H]2CCCCN2C)C2CC2)OC(C)=O)n1`, with -35.1% (active).
For the molecule `Fc1ccc(N2COOC3(OOC2)C2CC4CC(C2)CC3C4)cc1`, the growth was 74%.
To `C/C(=C\c1ccn(-c2ccccc2N)n1)[C@@H]1C[C@@H]2O[C@]2(C)CCC[C@H](C)[C@H](O)[C@@H](C)C(=O)C(C)(C)[C@@H](O)CC(=O)O1` belongs 9.72% (active).
As to `C[C@@]1(CCCCCCCCCc2ccc(O)cc2)C[C@]2(C)OC(=O)C[C@@H]2OO1`, the growth was 81%.
Then `Clc1ccc(CSC(Cn2ccnc2)c2ccc(Cl)cc2Cl)cc1` (stereo not given), with -11.6% (active).
Then `CC(=O)OC[C@]1(C)C=C2C(=O)[C@](C)(O)C3(CC3)C(C)=C2[C@H]1OC(=O)N(C)CCN(C)C(=O)OC(C)(C)C`, with -37% (active).
`O=[N+]([O-])c1c(Br)sc(Br)c1[N+](=O)[O-]`: the growth was -11.2% (active).

The values are drawn from PubChem BioAssay (NCI).
